From PubChem BioAssay
Several values for one entry are separate records, joined by “and”; a condition that tells them apart may be missing. Identical values can stand only once. Activity calls are given as the source filed them.

How the values were obtained:
[1] = binders of probe aFSTL3 on microarray, primary screen, stem cell growth factor project, biochemical, small-molecule microarray, fluorescence 635/667 (AID 1064); settings: higher = more signal;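 also: measures binding of the biotinylated anti-FSTL3 antibody to printed compounds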
[2] = binders from COS7 lysate, DM2A8 probe, primary screen, torsin A project, cell lysate, small-molecule microarray, fluorescence 635/667 (AID 1065); settings: higher = more signal, COS7 lysate expressing mutant human TOR1A
[3] = binders of probe aFGF2 on microarray, primary screen, stem cell growth factor project, biochemical, small-molecule microarray, fluorescence 635/667 (AID 1067); settings: higher = more signal;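 also: measures binding of biotinylated aFGF2 protein to printed compounds on slides; z-score merges feature fluorescence and signal-to-noise across triplicate slides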
[4] = binders of probe aFGF10 on microarray, primary screen, stem cell growth factor project, biochemical, small-molecule microarray, fluorescence 635/667 (AID 1071); settings: higher = more signal;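 also: score merges 667 nm spot intensity and signal to noise from triplicate slides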
[5] = target: Neurogenic locus notch homolog protein 2 (Homo sapiens) (UniProt Q04721); test: Notch2 binders on small-molecule microarrays, primary screen, biochemical, small-molecule microarray, 635 nm fluorescence, stem cell growth factors (AID 1073); settings: Notch2 binding, higher = more signal
[6] = target: Pro-neuregulin-1, membrane-bound isoform (Homo sapiens) (UniProt Q02297); test: NRG1 binders on small-molecule microarrays, primary screen, psychiatric disease protein project, biochemical, small-molecule microarray, fluorescence 635/667 (AID 1075); settings: NRG1 binding, 635 nm fluorescence, higher = more signal;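 also: score combines 667 nm spot fluorescence with signal to noise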
[7] = tested on: Neuregulin-1 EGF-like domain; test: binders of neuregulin-1 EGF-like domain, primary screen, biochemical, small-molecule microarray, 635 nm fluorescence (AID 1081); settings: small-molecule microarray binding, higher = more signal;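 also: binding of the protein to compounds printed on small-molecule microarray slides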
[8] = FRG1 promoter luciferase signal modulators, primary screen, FRG1 inhibition for FSHD, cell-based, C2C12 myotubes, firefly/Renilla luciferase, luminescence (AID 1084); settings: higher = more signal, called active from +8 up or from −8 down
[9] = binders of probe aFST on microarray, primary screen, stem cell growth factor project, biochemical, small-molecule microarray, fluorescence 635/667 (AID 1086); settings: higher = more signal;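 also: score merges 667 nm fluorescence with signal-to-noise of each printed compound spot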
[10] = binders of probe aHhip on microarray, primary screen, stem cell growth factor project, biochemical, small-molecule microarray, fluorescence 635/667 (AID 1087); settings: higher = more signal;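 also: score merges spot fluorescence at 667nm with spot signal to noise ratio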

Sequence of Neurogenic locus notch homolog protein 2 (Homo sapiens) (Q04721 whole entry, looked up, canonical isoform): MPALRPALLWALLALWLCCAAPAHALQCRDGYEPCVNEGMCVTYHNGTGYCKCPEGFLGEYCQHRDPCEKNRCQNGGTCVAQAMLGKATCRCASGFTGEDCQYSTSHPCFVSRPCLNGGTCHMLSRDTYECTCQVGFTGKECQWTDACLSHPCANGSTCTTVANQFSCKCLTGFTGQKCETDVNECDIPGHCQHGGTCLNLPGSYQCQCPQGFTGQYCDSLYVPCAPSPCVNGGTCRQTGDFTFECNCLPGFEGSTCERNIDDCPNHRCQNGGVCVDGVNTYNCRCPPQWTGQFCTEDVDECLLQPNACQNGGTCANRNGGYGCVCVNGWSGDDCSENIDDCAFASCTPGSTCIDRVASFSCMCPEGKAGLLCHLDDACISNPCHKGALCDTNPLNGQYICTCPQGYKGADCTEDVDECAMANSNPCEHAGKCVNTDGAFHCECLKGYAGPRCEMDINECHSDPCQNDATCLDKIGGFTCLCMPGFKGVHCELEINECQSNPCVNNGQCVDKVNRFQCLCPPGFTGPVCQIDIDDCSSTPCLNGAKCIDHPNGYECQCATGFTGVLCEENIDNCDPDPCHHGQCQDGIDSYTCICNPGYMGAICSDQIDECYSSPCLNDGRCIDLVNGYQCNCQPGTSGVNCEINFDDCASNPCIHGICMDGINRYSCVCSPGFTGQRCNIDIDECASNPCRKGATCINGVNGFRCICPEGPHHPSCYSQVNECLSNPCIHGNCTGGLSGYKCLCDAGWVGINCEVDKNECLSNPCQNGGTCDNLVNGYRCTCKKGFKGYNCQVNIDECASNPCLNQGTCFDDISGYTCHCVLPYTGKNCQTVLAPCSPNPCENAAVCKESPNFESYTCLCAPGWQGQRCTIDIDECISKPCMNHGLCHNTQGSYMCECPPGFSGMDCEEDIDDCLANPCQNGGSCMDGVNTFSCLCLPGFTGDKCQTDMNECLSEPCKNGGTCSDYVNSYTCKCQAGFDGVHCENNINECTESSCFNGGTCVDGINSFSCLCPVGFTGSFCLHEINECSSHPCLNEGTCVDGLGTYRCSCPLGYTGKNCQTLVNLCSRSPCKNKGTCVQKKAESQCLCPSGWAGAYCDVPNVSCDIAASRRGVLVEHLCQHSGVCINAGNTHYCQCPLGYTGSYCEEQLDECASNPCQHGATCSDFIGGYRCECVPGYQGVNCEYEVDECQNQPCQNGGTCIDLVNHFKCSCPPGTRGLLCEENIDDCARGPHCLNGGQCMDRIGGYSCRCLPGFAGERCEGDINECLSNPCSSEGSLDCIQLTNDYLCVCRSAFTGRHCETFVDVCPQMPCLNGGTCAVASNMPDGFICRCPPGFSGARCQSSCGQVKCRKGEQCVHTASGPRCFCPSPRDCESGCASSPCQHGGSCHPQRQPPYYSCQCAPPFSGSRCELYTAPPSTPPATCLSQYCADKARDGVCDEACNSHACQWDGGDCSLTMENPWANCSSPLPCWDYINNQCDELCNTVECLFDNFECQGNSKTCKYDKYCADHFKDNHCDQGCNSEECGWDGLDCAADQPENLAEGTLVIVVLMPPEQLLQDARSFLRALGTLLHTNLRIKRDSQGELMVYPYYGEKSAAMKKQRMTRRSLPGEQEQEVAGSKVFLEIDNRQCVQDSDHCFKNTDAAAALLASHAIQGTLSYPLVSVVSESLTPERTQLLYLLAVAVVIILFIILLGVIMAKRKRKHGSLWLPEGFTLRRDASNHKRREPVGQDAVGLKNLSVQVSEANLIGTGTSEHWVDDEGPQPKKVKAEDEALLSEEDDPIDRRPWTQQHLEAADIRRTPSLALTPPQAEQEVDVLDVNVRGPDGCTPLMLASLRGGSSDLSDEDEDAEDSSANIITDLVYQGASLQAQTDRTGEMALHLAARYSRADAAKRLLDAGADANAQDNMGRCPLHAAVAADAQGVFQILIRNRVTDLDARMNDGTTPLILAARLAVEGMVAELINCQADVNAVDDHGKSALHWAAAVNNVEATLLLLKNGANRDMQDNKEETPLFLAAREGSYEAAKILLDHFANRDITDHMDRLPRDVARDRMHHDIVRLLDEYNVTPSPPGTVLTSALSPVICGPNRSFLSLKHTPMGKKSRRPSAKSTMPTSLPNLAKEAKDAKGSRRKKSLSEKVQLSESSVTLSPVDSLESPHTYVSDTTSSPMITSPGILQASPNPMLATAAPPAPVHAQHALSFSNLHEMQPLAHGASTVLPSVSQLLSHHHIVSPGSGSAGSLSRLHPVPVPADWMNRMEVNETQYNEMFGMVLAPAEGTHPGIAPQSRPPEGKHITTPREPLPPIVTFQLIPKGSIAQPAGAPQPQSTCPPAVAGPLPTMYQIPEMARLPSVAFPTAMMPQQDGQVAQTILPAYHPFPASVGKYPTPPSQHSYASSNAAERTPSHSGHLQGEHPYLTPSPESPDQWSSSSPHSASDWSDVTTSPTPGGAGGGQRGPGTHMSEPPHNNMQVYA
Sequence of Pro-neuregulin-1, membrane-bound isoform (Homo sapiens) (Q02297 whole entry, looked up, the tested form may be a part, canonical isoform): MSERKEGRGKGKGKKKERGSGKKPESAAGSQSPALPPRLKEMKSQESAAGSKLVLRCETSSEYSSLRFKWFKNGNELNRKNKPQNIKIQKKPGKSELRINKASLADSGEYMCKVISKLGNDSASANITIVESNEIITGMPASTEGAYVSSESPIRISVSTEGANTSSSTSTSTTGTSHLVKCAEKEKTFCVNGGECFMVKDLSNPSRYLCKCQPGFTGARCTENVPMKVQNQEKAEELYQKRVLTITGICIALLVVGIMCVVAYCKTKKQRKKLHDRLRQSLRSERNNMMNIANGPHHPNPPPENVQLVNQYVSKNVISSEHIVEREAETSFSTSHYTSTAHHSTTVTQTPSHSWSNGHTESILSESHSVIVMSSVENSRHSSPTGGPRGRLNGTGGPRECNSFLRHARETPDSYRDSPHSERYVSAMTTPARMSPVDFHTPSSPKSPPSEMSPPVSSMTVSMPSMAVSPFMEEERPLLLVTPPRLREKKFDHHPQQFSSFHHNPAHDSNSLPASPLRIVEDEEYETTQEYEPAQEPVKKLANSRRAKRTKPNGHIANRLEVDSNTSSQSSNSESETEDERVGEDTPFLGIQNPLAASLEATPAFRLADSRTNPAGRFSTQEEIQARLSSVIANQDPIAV

Row | SMILES | composite z-score [1] | composite z-score [2] | composite z-score [3] | composite z-score [4] | composite z-score [5] | composite z-score [6] | composite z-score [7] | z-score [8] | composite z-score [9] | composite z-score [10]
1 | CC(C)CON=C1C[C@@H](O)[C@@H](O)[C@@H]2[C@@H]3C(=O)N(c4cccc(Oc5ccccc5)c4)C(=O)[C@@H]3CC[C@H]12 | -0.273 | 0.459 | -0.179 | 0.253 | 0.547 | 0.685 | 0.781 | -0.423 (inactive) | 0.769 | -0.0645
2 | C#CCN1C(/C=C/c2ccccc2)C(=O)OC[C@H]1c1ccccc1 (stereo not given in full) | -0.256 and -0.303 | 0.184 and 0.348 | -0.0569 and -0.1 | 0.301 and 0.398 | 0.346 and -0.0877 | -0.0907 and 0.365 | 0.165 and 0.833 | -1.03 (inactive) and -0.536 (inactive) | -0.151 and 0.465 | 0.0401 and -0.276
3 | C=CCN(CCCCC)C(=O)C(c1cccs1)N(C(=O)/C=C\C(=O)O)c1c(Cl)cccc1CO (stereo not given) | 0.0175 and 0.264 | -0.764 and -0.654 | -0.21 and -0.122 | -1.57 and -1.12 | -2.35 and -1.74 | 1.12 and -0.954 | 0.683 and 0.526 | -0.383 (inactive) and 0.395 (inactive) | -0.655 and -1.1 | -0.128 and -0.323
4 | C=CCN(Cc1ccccc1)C(=O)C(c1cccs1)N(C(=O)/C=C\C(=O)O)c1c(Cl)cccc1CO (stereo not given) | 0.233 and 1.13 | -0.778 and -1.07 | -0.241 and -0.193 | -1.08 and -2.14 | -1.53 and -2.16 | -0.984 and -1.12 | 0.462 and -0.851 | -0.0406 (inactive) and 0.885 (inactive) | -1.91 and -1.01 | -0.549 and -0.38
5 | C[N+](C)(C)CCCCNC(=O)[C@@H]1C[C@@H]2C(=O)N[C@@H](CCCC[N+](C)(C)C)C(=O)N2[C@@H]1c1cccc(OCCO)c1 | -0.0301 and -0.304 | 2.1 and 2.23 | -0.0909 and -0.0573 | 1.07 and 1.2 | 0.556 and 0.0462 | -0.181 and -0.179 | 1.07 and 1.16 | -0.101 (inactive) and 0.844 (inactive) | 0.311 and 0.464 | 0.463 and -0.0994
6 | C=CC[C@@H](O)c1ccc(OCCO)cc1 | 0.137 and 0.75 | -0.827 and -0.804 | -0.0908 and -0.279 | -0.0284 and -0.887 | -1.41 and -2.02 | -0.773 and -0.567 | -0.0171 and 0.209 | 0.373 (inactive) and 1.07 (inactive) | -0.871 and -1.16 | -0.184 and -0.134
7 | COC(=O)C1=C(C)N(Cc2ccccc2)C2=C(C(=O)c3ccccc3)[C@H](c3ccccc3)[C@@](O)(C(=O)OC)C(=O)N2[C@@H]1c1ccccc1 | -0.195 and -0.325 | -0.16 and 0.0962 | -0.0759 and -0.0691 | 0.429 and 0.387 | 0.98 and 0.272 | 0.296 and -0.085 | 0.672 and 0.253 | -0.363 (inactive) and 0.429 (inactive) | 0.128 and 0.0478 | -0.236 and 0.625
8 | C=CCN(CCCCC)C(=O)C1N(c2c(Cl)cccc2CO)C(=O)C2C(C(=O)O)C3C=CC21O3 (stereo not given) | 1.15 and 1.51 | -0.58 and -2.44 | -0.283 and -0.216 | -1.66 and -1.11 | -2.36 and -1.86 | -0.855 and -0.992 | -0.506 and -0.277 | 0.887 (inactive) and 0.699 (inactive) | -0.898 and -1.06 | -0.169 and -0.213
9 | C=C[C@@H](C)[C@@H](O)c1ccc(O)c2ccccc12 | 0.306 and 0.254 | -0.54 and -0.797 | -0.105 and -0.154 | -0.262 and -0.0511 | -1.51 and -1.17 | -0.775 and -0.178 | -0.377 and 0.98 | 1.07 (inactive) and 0.849 (inactive) | -0.774 and -0.854 | -0.287 and -0.184
10 | COC(=O)C1=C(C)N(Cc2ccccc2)[C@]23O[C@](C(=O)OC)(C(=O)N2[C@@H]1c1ccccc1)[C@@H](c1ccccc1)[C@@H]3C(=O)c1ccccc1 | -0.139 and -0.413 | 0.458 and -0.235 | -0.0716 and -0.0931 | 0.236 and 0.391 | 0.789 and 0.499 | 0.489 and -0.621 | 0.428 and 0.602 | -0.0163 (inactive) and 0.21 (inactive) | 0.398 and 0.155 | -0.132 and -0.226
11 | COC(=O)C1=C(C)N(Cc2ccccc2)C2=C3C(=O)CCC[C@@H]3[C@@](O)(C(=O)OC)C(=O)N2[C@@H]1c1ccccc1 | -0.438 and -0.212 | 0.999 and -0.117 | -0.122 and -0.0125 | 0.482 and 0.544 | 0.723 and 0.6 | -0.046 and -0.158 | 0.211 and 0.476 | -0.403 (inactive) and 0.0176 (inactive) | 0.325 and 0.107 | 0.136 and -0.0994
12 | COC(=O)C1=C2N(Cc3ccccc3)C(C)=C(C(=O)OC)[C@@H](c3ccccc3)N2C(=O)[C@](O)(C(=O)OC)C1 | -0.416 and -0.485 | 0.969 and 0.932 | -0.166 and -0.0477 | 0.0291 and 0.291 | 1.12 and 0.305 | 0.598 and -0.247 | 1.09 and -0.265 | -0.0085 (inactive) and 0.0331 (inactive) | 0.084 and 0.0516 | 0.065 and -0.0237
13 | COC(=O)[C@@]1(Cc2ccccc2)[C@H]2c3cc(C(=O)N(C)C)n(Cc4ccc(C)c(F)c4F)c3C[C@H]2CN1C(=O)c1ccccc1 | 1 and 0.986 | -0.481 and 0.787 | 0.162 and 0.639 | 0.384 and 0.451 | 1.5 and 1.71 | 1.39 and 1.48 | 1.39 and 1.12 | 3.35 (inactive) and -0.497 (inactive) | 0.705 and 2.39 | 0.176 and 0.567
14 | C=CCN(CCCC)C(=O)C(c1cccs1)N(C(=O)/C=C\C(=O)O)c1ccc(CCO)cc1 (stereo not given) | 0.655 and 1.21 | 0.005 and 0.531 | -0.0493 and -0.166 | 0.115 and -1.62 | -1.83 and -2.34 | 0.863 and -0.409 | 0.867 and -0.0384 | 1.61 (inactive) and 1.37 (inactive) | -0.498 and -1.07 | -0.137 and -0.296
15 | C=CCN(CCCCC)C(=O)C1N(c2ccc(CCO)cc2)C(=O)C2C(C(=O)O)C3C=CC21O3 (stereo not given) | -0.152 and 0.561 | -0.875 and -0.415 | -0.154 and -0.179 | -0.808 and -0.367 | -2.12 and -2.03 | -0.638 and -0.72 | -0.465 and -0.307 | 1.51 (inactive) and 1.3 (inactive) | -0.623 and -0.681 | -0.4 and -0.175
16 | COc1ccc(-c2ccc3c(n2)CCCN3CC(O)CN2CCCc3nc(-c4ccc(Br)cc4)ccc32)cc1 (stereo not given) | 0.0623 and 0.0721 | 0.744 and 0.464 | 0.12 | 0.505 and 0.348 | 0.684 and 0.709 | 1.05 and 0.841 | 0.973 and 0.101 | 3.12 (inactive) and 3.15 (inactive) | 0.584 and 0.306 | 0.281 and 0.167
17 | COC(=O)[C@@]1(Cc2ccc(OC)cc2)[C@H]2c3cc(C(=O)N(C)C)n(Cc4ccc(O)c(OC)c4)c3C[C@H]2CN1C(=O)c1ccccc1 | 0.332 and 0.233 | 0.703 and 0.13 | -0.169 and 0.176 | 0.123 and 1.17 | 1.64 and 1.68 | 2.15 and 1.85 | 1.32 and 1.22 | 2.53 (inactive) and -0.466 (inactive) | 0.808 and 1.15 | 0.329 and 0.483
18 | CCCCN1CC=CC23O[C@@H]4C=CCCOC(=O)C4[C@H]2C(=O)N(C(C)CO)[C@@H]3C1=O (stereo not given in full) | 0.385 and 0.252 | -0.371 and 0.204 | -0.0753 and -0.135 | -0.228 and 0.292 | -0.921 and -0.936 | 1.1 and 0.324 | 0.839 and 1.04 | 0.489 (inactive) and -0.469 (inactive) | -0.337 and 0.104 | -0.137 and 0.251
19 | C[N+](C)(C)CCCCCCNC(=O)[C@H]1C[C@H]2C(=O)N[C@@H](CCCC[N+](C)(C)C)C(=O)N2[C@H]1c1ccc(O)cc1 | 0.267 and 0.341 | 0.137 and 0.115 | -0.106 and -0.158 | 0.105 and 0.129 | -0.2 and -0.619 | -0.0293 and -0.0659 | 1.07 and 1.41 | 0.996 (inactive) and -0.0859 (inactive) | -0.15 and -0.508 | -0.0994 and 0.2
